Bioassay records as filed in PubChem.
Gal4-VP16 FLuc – VP16 counterscreen qHTS for inhibitors of ROR gamma transcriptional activity; AID 2546, 2010; 3.5% of 310,000 active; Potency, µM (titrated, usually from 53.6 µM), inactives show at the top dose activity, negative = inhibition, most hits filed as inhibitors; Drosophila S2 Gal4-VP16 UAS-luciferase, luminescence, 20 h;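 note: Gal4-VP16 expression switched on by copper sulfate through the metallothionein promoter; % is set by controls: 0 for no effect and ±100 for the full control effect; nearly all actives have a fitted effect of over 50% in size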
Chronic BCR inh – qHTS Assay to Find Inhibitors of Chronic Active B-Cell Receptor Signaling | AID 493014, 2011 | ABC-DLBCL IkBa-CBG/CBR reporter, luminescence ratio, 4 h | Potency, µM (top dose mostly 46.1 µM), without a hit: top-dose activity change, negative = inhibition, most hits filed as inhibitors | 0.05% of 340,000 active; active = well fitted inhibition curve with a large enough effect in the signal ratio, with a control signal flat, not every such curve was filed as active; inconclusive = small, poorly fitted or top-dose-only effect, or effect the other way, or a change in a side signal; the % refers to the signal ratio;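 note: plate controls were basal doxycycline-induced cells for no effect and cells given 10 µM MG132 for full effect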
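Cell line TMD8 (human ABC DLBCL), stably expressing tet-inducible CBG68-IkBa fusion and CBR; IMDM/0.5% FBS; cpd up to 46 uM; dox induction, 4 h, 37C/5% CO2; dual luminescence; green/red ratio; MG132 control.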
a7 integrin act – qHTS for Activators of Integrin-Mediated Alleviation for Muscular Dystrophy | AID 624291, 2012 | alpha7betagal myoblasts, beta-gal FDG fluorescence, 48 h | Potency, µM (titrated, usually from 38.3 µM), without a hit: at the highest dose activation, usual class: activators | 0.064% of 350,000 active;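 note: 100% = response of the positive control SU9516; nearly all actives have a fitted effect of over 60% in size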
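alpha7betagal+/- myoblasts (passage 13, 250/well) treated 48 h at 37C with compounds at 1:260 dilution of DMSO stock. Lysed, then beta-galactosidase activity read as FDG fluorescence (ex 480/em 540) after 30 min, with pre-read for autofluorescence.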
uPA generation – qHTS for Inhibitors of Cell Surface uPA Generation; cell surface uPA generation assay, qHTS; Potency, µM (top dose mostly 38.3 µM), for the others: top-dose activity change, negative = inhibition, hits mostly inhibitors; AID 540303, 2011; 0.31% of 330,000 active; active = well fitted inhibition curve with a large enough effect; inconclusive = small, poorly fitted or top-dose-only effect; inactive = no such curve, though single readings can be large or run the other way; tested in mouse RAW 264.7 cells; note: % is set by controls: 0 for no effect and ±100 for the full control effect; nearly all actives have a fitted effect of over 55% in size
RORgamma inh – qHTS for inhibitors of ROR gamma transcriptional activity; Nuclear receptor ROR-gamma (Mus musculus), P51450; Drosophila S2 Gal4-RORgamma UAS-luciferase reporter, 20 h; Potency, µM (doses to about 53.6 µM), inactives show at the top dose activity change, negative = inhibition, most hits filed as inhibitors; 5.4% of 310,000 active; note: % is set by controls: 0 for no effect and ±100 for the full control effect; nearly all actives have a fitted effect of over 60% in size
Target sequence (P51450 whole entry, looked up, the tested form may be a part): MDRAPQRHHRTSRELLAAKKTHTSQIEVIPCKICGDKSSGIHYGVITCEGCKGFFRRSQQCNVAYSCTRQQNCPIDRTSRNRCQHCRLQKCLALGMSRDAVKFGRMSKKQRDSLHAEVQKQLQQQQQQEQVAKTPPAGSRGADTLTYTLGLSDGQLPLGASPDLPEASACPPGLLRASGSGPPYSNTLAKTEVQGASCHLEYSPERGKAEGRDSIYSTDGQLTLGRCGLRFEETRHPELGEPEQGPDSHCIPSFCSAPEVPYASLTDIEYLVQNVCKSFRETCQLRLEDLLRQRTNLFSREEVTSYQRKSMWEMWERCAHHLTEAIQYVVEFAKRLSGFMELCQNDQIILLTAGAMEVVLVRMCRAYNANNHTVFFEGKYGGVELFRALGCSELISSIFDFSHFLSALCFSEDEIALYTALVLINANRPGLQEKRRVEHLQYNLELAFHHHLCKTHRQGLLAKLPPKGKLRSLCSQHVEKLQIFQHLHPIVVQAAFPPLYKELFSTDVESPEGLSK
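A Gal4/UAS one-hybrid system in insect cells: metallothionein-promoter Gal4–ROR gamma fusion plus Photinus luciferase reporter. Copper sulfate 700 uM final, 20 hr ambient incubation, luminescent detection after 10 min with reagent.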
Mito fusion yeast – qHTS Assay for Small Molecule Inhibitors of Mitochondrial Division or Activators of Mitochondrial Fusion; 0.23% of 320,000 active; Potency, µM (doses to about 46.1 µM), without a hit: at the highest dose growth rescue (activation), hits mostly activators; S. cerevisiae fusion-defective mutant growth rescue, CellTiterGlo 48 h; AID 485298, 2010; note: % of control where 0% means no effect; nearly all actives have a fitted effect of over 45% in size
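Compounds are tested for their ability to restore growth of mitochondrial fusion-defective yeast strains at non-permissive 37C in YPEG medium over 48 hours. Viability is quantified by luciferase luminescence.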
* hit, by the source's call; [ ] = another dose, or the depositor's remark. The list is not random: actives were taken first. Their share in the collection is about 5.5%. Unless noted, calls come from the whole dose curve; as a rule, active = well fitted curve in the direction sought with a large enough effect; inconclusive = small, poorly fitted or top-dose-only effect, or another doubt; inactive = no such curve, though single readings can be large; an effect the other way counts as inactive or inconclusive. Potency is the fitted concentration of half-maximal effect.

What do the screens show for `CCCCCCCC/C=C\CCCCCCCC(=O)NC(C)C(=O)O` (centres undefined)?
Gal4-VP16 FLuc: -1%; RORgamma inh: 2%

How did CCOc1cc(NC(=S)NCC2CCCO2)c(OCC)cc1NC(=O)C1CC1 (centres undefined) do in these assays?
Gal4-VP16 FLuc: 10%; Chronic BCR inh: -7%; a7 integrin act: -11%; uPA generation: -2%; RORgamma inh: 11µM*; Mito fusion yeast: -10%

Results for Cc1cc2nc(-c3ccc(=O)[nH]c3)n(Cc3ccccc3)c2cc1C ?
Gal4-VP16 FLuc: 0%; Chronic BCR inh: inconclusive; a7 integrin act: 0%; uPA generation: 9%; RORgamma inh: -14%; Mito fusion yeast: -8%

How did CN1c2ccccc2-c2nc3ccccc3n2C1c1cccs1 (centres undefined) do in these assays?
Gal4-VP16 FLuc: -3%; Chronic BCR inh: inconclusive; a7 integrin act: 9%; uPA generation: 4%; RORgamma inh: 4.5µM*; Mito fusion yeast: inconclusive

How did CCCC(=O)Nc1ccc(C(N)=O)cc1 do in these assays?
Gal4-VP16 FLuc: -7%; Chronic BCR inh: -5%; a7 integrin act: -2%; uPA generation: -2%; RORgamma inh: -14%; Mito fusion yeast: -4%

How did CCN(Cc1cc(=O)n2cc(Cl)c(C)c(Cl)c2n1)Cc1nc2ccccc2c(=O)[nH]1 do in these assays?
Gal4-VP16 FLuc: inconclusive; Chronic BCR inh: 16%; a7 integrin act: -4%; uPA generation: 6%; RORgamma inh: 13µM*; Mito fusion yeast: 16%

What do the screens show for `Cc1cccc(NC(=S)NC2CCN(Cc3ccccc3)CC2)c1C`?
Gal4-VP16 FLuc: -88%; Chronic BCR inh: -4%; a7 integrin act: -36%; uPA generation: -3%; RORgamma inh: inconclusive; Mito fusion yeast: 3%

What do the screens show for `CSCCC(NS(=O)(=O)c1ccc2c(c1)oc(=O)n2C)C(=O)N1CCN(c2cc(C)ccc2C)CC1` (centres undefined)?
Chronic BCR inh: 9%

How did CCCCN(CC)c1nc(C)nc2c1c(C)c(C)n2-c1c(C)cc(C)cc1C do in these assays?
Gal4-VP16 FLuc: inconclusive; RORgamma inh: 2.2µM*

What do the screens show for `C[C@@]12C=Cc3occc3[C@H]1CC[C@@]13C[C@@H](CC[C@H]12)[C@@](O)(CO)C3`?
Gal4-VP16 FLuc: 3%; RORgamma inh: -40%

Results for Cc1cccc2nc(COc3ccc4ccccc4c3Br)cn12 ?
Gal4-VP16 FLuc: inconclusive; Chronic BCR inh: inconclusive; a7 integrin act: 10%; uPA generation: 5%; RORgamma inh: 8.9µM*; Mito fusion yeast: 6%

How did CCCNC(=O)NS(=O)(=O)c1ccc(Cl)cc1 do in these assays?
Gal4-VP16 FLuc: -8%; Chronic BCR inh: -2%; uPA generation: 4%; RORgamma inh: -7%; Mito fusion yeast: -15%

What do the screens show for `COC(=O)c1c(NC(=O)C2CC2)sc2c1CCCC2`?
Gal4-VP16 FLuc: -11%; Chronic BCR inh: inconclusive; a7 integrin act: 0%; uPA generation: -4%; RORgamma inh: inconclusive; Mito fusion yeast: 18%

Results for NC(=S)NNc1cc(Cl)cc(Cl)c1 ?
Gal4-VP16 FLuc: 4µM*; Chronic BCR inh: -14%; a7 integrin act: -34%; uPA generation: -2%; RORgamma inh: 2.2µM*; Mito fusion yeast: 11%

What do the screens show for `N[C@H](Cc1ccc(O)c(O)c1)C(=O)O`?
Gal4-VP16 FLuc: -7%; RORgamma inh: 1%[10 µM]

What do the screens show for `N=C(CC(O)COc1ccccc1-c1ccccc1)N1CCCCC1` (centres undefined)?
Gal4-VP16 FLuc: -9%; RORgamma inh: -2%

How did CCOc1ccc(-n2c(-c3ccccc3)c[nH]c2=S)cc1 do in these assays?
Gal4-VP16 FLuc: 5.6µM*; Chronic BCR inh: 13%; a7 integrin act: -12%; uPA generation: 2%; RORgamma inh: 2µM*; Mito fusion yeast: -18%

Results for O=C(O)c1ccccc1-c1c2cc(Br)c(=O)c(Br)c-2oc2c(Br)c(O)c(Br)cc12 ?
Gal4-VP16 FLuc: inconclusive; RORgamma inh: 12%

What do the screens show for `CNC(=S)Nc1ccc(OC(F)(F)F)cc1`?
Gal4-VP16 FLuc: 10µM*; Chronic BCR inh: inconclusive; a7 integrin act: -7%; uPA generation: 8%; RORgamma inh: 7.1µM*; Mito fusion yeast: 9%

What do the screens show for `Cc1noc(C)c1CN1C(=O)NC(Cc2ccccc2)(Cc2ccccc2)C1=O`?
Gal4-VP16 FLuc: -1%; Chronic BCR inh: -26%; a7 integrin act: 10%; uPA generation: 6%; RORgamma inh: 11µM*; Mito fusion yeast: 7%

What do the screens show for `Cn1c(=O)n(CCCOc2ccc(Br)cc2)c2ccccc21`?
Gal4-VP16 FLuc: inconclusive; a7 integrin act: -2%; uPA generation: -3%; RORgamma inh: 10µM*; Mito fusion yeast: 19%

Results for COc1ccc2c3c(c(=O)oc2c1)C1O[C@](CCCCN2C(=O)c4ccccc4C2=O)(Cc2cc(OC)c(OC)cc21)O3 ?
Gal4-VP16 FLuc: 2%[10 µM]; Chronic BCR inh: inconclusive; RORgamma inh: 5%[10 µM]; Mito fusion yeast: -2%[9.22 µM]

Results for Cc1ccccc1C(=O)NCC(=O)NC1CC1 ?
Chronic BCR inh: 0%; a7 integrin act: 22%; uPA generation: 0%

Results for O=C(COC(=O)CCS(=O)(=O)c1ccc(Cl)cc1)NCCc1ccccc1 ?
Gal4-VP16 FLuc: 4%; Chronic BCR inh: -1%; a7 integrin act: -18%; uPA generation: 0%; RORgamma inh: 5.6µM*; Mito fusion yeast: -5%

How did Cc1ccc(C)c(NC(=S)NNC(=O)c2csc3c2CCCC3)c1 do in these assays?
Gal4-VP16 FLuc: -26%; Chronic BCR inh: inconclusive; a7 integrin act: -5%; RORgamma inh: inconclusive; Mito fusion yeast: -6%

Results for FC(F)(F)c1ccccc1-c1nc(NCCN2CCOCC2)c2ccccc2n1 ?
Gal4-VP16 FLuc: -8%; RORgamma inh: 14%
